Reference: the supplement of paper PMC3842684

test system: P. falciparum NF54-pfs16-GFP late (IV-V) stage gametocytes; experiment: relative % inhibition of viable gametocyte number; higher = more gametocytocidal; settings: 0.5 µM; stage: late (IV-V) gametocyte; incubation 72 h
Method in brief: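 Relative inhibition was normalised to in-plate vehicle and positive-control wells, with viable gametocytes defined on confocal images as elongated GFP objects whose MitoTracker Red signal exceeded a cut-off. NF54 pfs16-GFP gametocytes, magnet-isolated at early (I/IIa, day 2) or late (day 8) stage, were plated at 10% parasitaemia, 0.1% haematocrit with compound at 5 or 0.5 µM. Plates were incubated 72 h at 37°C, 5% CO2, 5% O2, then stained overnight.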

Structure (SMILES) | relative % inhibition [%]
Cc1cccc(Nc2nc(N)c3ccccc3n2)c1 | -5.43
FC(F)(F)c1ccc(Nc2nnnc3ccccc23)cc1 | 25
Cc1cc(C)c2c(c1)OCN(Cc1ccccc1Cl)C2 | 31.1
O=C(NC1CCCCC1)C(c1cccs1)N(CCc1ccccc1)C(=O)c1ccco1 (stereo unspecified) | 5.55
COCCn1c(C)nc2ccccc2c1=O | 43.2
CCOc1ccc(C2N(C)c3ccccc3N2C)cc1 | -6.22
CC(C)(C)CC(C)(C)NCC(O)COc1ccc2c(c1)CCC2 (stereo unspecified) | 17.6
O=[N+]([O-])c1ccc(C=NNc2nc3ccccc3[nH]2)cc1 | -1.37
CCOc1ccc(Nc2c3ccccc3nc3ccccc23)cc1 | 8.64
Cc1c(C)n(CC(O)CNC2CCCCC2C)c2ccccc12 (stereo unspecified) | 34.2
O=C(Nc1ccc(N2CCCCC2)c(Cl)c1)c1ccc(Br)o1 | 6.1
COc1ccc(CN2CCCC(C(=O)c3ccc(C(F)(F)F)cc3)C2)c(O)c1 (stereo unspecified) | 14.8
OCCNc1nc(Nc2ccc(Cl)c(Cl)c2)nc2ccccc12 | 53.9
COc1ccc(CCN2CCC(CN(C)Cc3cnn(-c4ccccc4)c3)CC2)cc1 | 11.3
Cc1ccc(Nc2nc(-c3ccccn3)cs2)cc1 | 95.4
O=C(NCc1ccco1)C1CCN(S(=O)(=O)c2ccc(Br)cc2)CC1 | 29
CCCN(CCC)CCCNC(=O)c1cc2c(-c3ccc(OC)c(OC)c3)nn(C)c2s1 | 18.3
CCOc1c(Br)cc(C2C(C(=O)OC)=CN(C)C=C2C(=O)OC)cc1OC | -1.2
OC(CNC1CCCCC1)Cn1c2ccccc2c2ccccc21 (stereo unspecified) | 49.9
CCOC(=O)c1c(C)n(-c2ccc(Cl)cc2)c2ccc(OC(=O)C=Cc3ccccc3)cc12 | 11.1
COc1ccc2nc(C)cc(Nc3ccccc3O)c2c1 | -7.14
O=C(NCCCN1CCC(N2CCCCC2)CC1)C1=Cc2cc(Br)ccc2OC1 | -12.5
CCn1c2c(c(=N)c3c1CCC3)CCCC2 | 10.1

same assay, conditions: 5 µM; stage: late (IV-V) gametocyte; incubation 72 h

Structure (SMILES) | relative % inhibition [%]
Cc1ccc(-c2cc3c(SCC(=O)Nc4cc(C(F)(F)F)ccc4Cl)nccn3n2)cc1 | -15.9
COc1ccccc1CNC(=O)CCn1c(=O)[nH]c2ccsc2c1=O | 0
CCOC(=O)C1=C(c2ccccc2)N=c2sc(=Cc3cc(C)n(-c4ccc(F)cc4)c3C)c(=O)n2C1c1cccc(OC)c1OC (stereo unspecified) | 59.1
O=C(NCc1ccco1)C1CCN(S(=O)(=O)c2ccc(Cl)cc2)CC1 | 50
Cc1ccc2nc(C)cc(Nc3cccc(C(F)(F)F)c3)c2c1 | 19.3
Cc1sc(NC(=O)c2ccccc2)c(C(c2cccs2)N2CCN(c3ccccc3)CC2)c1C (stereo unspecified) | 77
COc1ccc(CCn2c(=N)c(C(=O)NCc3cccnc3)cc3c(=O)n4cccc(C)c4nc32)cc1 | 11.2
Cc1cccc(N2C(=O)C3C(C2=O)C2(c4ccccc4)C(=O)C3(c3ccccc3)C(c3ccc4c(c3)OCO4)=C2c2ccc3c(c2)OCO3)c1 (stereo unspecified) | 10.9
Cc1ccc(F)cc1NC(=O)c1cc(Cl)ccc1Nc1ccccc1 | 46.8
Cc1ccc(Cn2c(N3CCC(C(=O)NCc4cccs4)CC3)nc3ccccc32)cc1 | 23.8
CCCCCCOC(=O)C1=C(C)NC(=O)NC1c1ccccc1F (stereo unspecified) | 3.92
O=C1c2ccccc2C2=Nc3ccccc3SC(c3cccc(F)c3)C12 (stereo unspecified) | 83.8
N#Cc1nc(Cc2cccc3ccccc23)oc1N1CCN(C(c2ccccc2)c2ccccc2)CC1 | 40.5
C=CCc1c(C)nc2ccccc2c1O | 53.7
Cc1ccc(CSCc2ccc(C(=O)NC3CC3)o2)cc1 | 43.1
O=C(CSc1ccc2nnc(-c3cccc(F)c3)n2n1)Nc1ccc2c(c1)OCO2 | 32.1
Cc1cccc(Nc2nc(N)c3ccccc3n2)c1 | 5.81
FC(F)(F)c1ccc(Nc2nnnc3ccccc23)cc1 | 7.26
Cc1cc(C)c2c(c1)OCN(Cc1ccccc1Cl)C2 | 47.8
O=C(NC1CCCCC1)C(c1cccs1)N(CCc1ccccc1)C(=O)c1ccco1 (stereo unspecified) | 6.74
COCCn1c(C)nc2ccccc2c1=O | 16.8
CCOc1ccc(C2N(C)c3ccccc3N2C)cc1 | -12.5
CC(C)(C)CC(C)(C)NCC(O)COc1ccc2c(c1)CCC2 (stereo unspecified) | 20.4
O=[N+]([O-])c1ccc(C=NNc2nc3ccccc3[nH]2)cc1 | -1.1
CCOc1ccc(Nc2c3ccccc3nc3ccccc23)cc1 | 20.9
Cc1c(C)n(CC(O)CNC2CCCCC2C)c2ccccc12 (stereo unspecified) | 54.5
O=C(Nc1ccc(N2CCCCC2)c(Cl)c1)c1ccc(Br)o1 | 22.2
COc1ccc(CN2CCCC(C(=O)c3ccc(C(F)(F)F)cc3)C2)c(O)c1 (stereo unspecified) | 16.7
